# ChEMBL document CHEMBL4513216, “Probing the Open Global Health Chemical Diversity Library for Multistage-Active Starting Points for Next-Generation Antimalarials” (ACS Infect Dis, 2020)
# Hit rate of the full screen: of about 68,000 compounds, about 2,700 (4%) showed an effect of 50% or more. Only a selection was taken, and strong results are over-represented in it overall.
# System: Plasmodium berghei
# Assay: Screen against P. berghei liver stage (PbLuc), transformed with Luciferase, at 2uM
# Format: functional, HepG2
# Details: tested at 2 uM
row,Structure (SMILES),INHIBITION
1,CC(C)CS(=O)(=O)N1C[C@@H]2C[C@H](C(=O)N3CCOCC3)[C@H](C1)O2,15.36%
2,C[C@@H]1CN(C(=O)CCc2nncn2C)CC[C@@]1(O)C1CCC1,12.43%
3,Cc1nc(-c2cc(C(=O)NCCN3CCOCC3)c3ccccn23)cs1,-40.36%
4,O=C(CCc1ccc(Cl)cc1)N[C@@H]1CC[C@@H](O)[C@@H]1O,-11.3%
5,Cn1cnc2c1CCN(Cc1ccc(C(=O)N3CCCC3)cc1)C2,51.21%
6,CN(Cc1ccc(F)cc1)CC1(O)CCN(C(=O)c2ccsc2)C1 (stereo unspecified),47.4%
7,CCOCC(=O)N1C[C@H]2CN(CC3CC3)C(=O)[C@H]2C1,-3.65%
8,COC(=O)CN1CCC(C(=O)c2cc(F)ccc2F)CC1,35.23%
9,Cc1cc(N2Cc3cnn(CCO)c3C2)nc(-c2ccccc2)n1,67.53%
10,Cn1cc(Br)c(=O)c(NS(=O)(=O)c2ccc(F)cc2)c1,55.04%
11,Cn1c(CN2CCCCC2)nnc1C1CCN(c2nccc(N)n2)CC1,21.2%
12,CC(C)(C)c1nc(CN2CCc3onc(-c4cccc(F)c4)c3C2)no1,-7.68%
13,Cc1nc(=O)c(CC(=O)N2C[C@H]3CC[C@@H](C2)N(CC2CCC2)C3)c(C)[nH]1,25.47%
14,COc1ccc(-c2nnc(SC(C)C(=O)NCC(C)C)[nH]2)c(OC)c1 (stereo unspecified),59.18%
15,CN(Cc1cc2n(n1)CCCN(C(=O)N1CCCC1)C2)Cc1nccs1,-10.4%
16,NC1(C(=O)NCCC2CN(Cc3ccco3)CCO2)CCCC1 (stereo unspecified),18.98%
17,Cc1ccc(SCCN(C)C(=O)c2cn(C3CCC(N)CC3)nn2)cc1 (stereo unspecified),40.47%
18,Cc1nc(COC[C@@H]2CC[C@H]3[C@H](CCN3c3ncccn3)O2)cs1,-8.23%
19,CCN1CC(CN(C)c2cc(C)nc(N)n2)Oc2ccccc21 (stereo unspecified),-10.39%
20,COc1ccc(C(C(=O)O)N2CCC(O)(c3cccnc3)CC2)cc1F (stereo unspecified),-38.97%
21,CN(C(=O)c1ccc[nH]1)C1CCC(NC(=O)OC(C)(C)C)CC1 (stereo unspecified),48.21%
22,COC(=O)c1cnc2c(c(C)nn2C)c1OC,-8.44%

row,Structure (SMILES),INHIBITION
1,CSC1(CNC(=O)NCc2sccc2C)CCOCC1,13.58%
2,Cc1nn(C)c2sc(C(=O)N3CCCC(n4ccnc4C)C3)cc12 (stereo unspecified),51.49%
3,CN(Cc1ccc2nsnc2c1)CC1(O)CNCCOC1 (stereo unspecified),-1.57%
4,OC(CN1CCOCC1)c1ccc(Br)cc1 (stereo unspecified),36.23%
5,Cc1cccc(C(=O)NCc2ccccc2)n1,5.09%
6,Cc1ccc(-c2nc(CN3CC(n4nc(C)cc4C)C3)no2)cc1,31.55%
7,CCNC(c1ccc(Cl)cc1)c1cccnc1 (stereo unspecified),8.37%
8,COc1ccc(OCCCNCCn2cccn2)cc1,31%
9,CC(C)NCC1(O)CCCN(CCC2CCCCC2)C1=O (stereo unspecified),25.35%
10,CCN1CC(COc2ccc(OC)cc2)Oc2ccncc2S1(=O)=O (stereo unspecified),18.99%
11,Cc1ncc(CN(C)C(=O)Nc2cccc(C(=O)N3CCOCC3)c2)s1,15.68%
12,Cc1cc(C)n(C2CN(CCc3ccccn3)C2)n1,-7.32%
13,CC(C)c1cc(C(=O)N2C[C@@H]3CC[C@H]2CN(Cc2cscn2)C3)no1,22.89%
14,COc1nccc(N2CC[C@H](CO)[C@@H](O)C2)c1C#N,5.38%
15,Cc1ccc(NC(=O)NCCCc2n[nH]c(N)c2C#N)cc1,33.01%
16,O=C1CCCN1Cc1nnc2n1CCN(Cc1ccccn1)CC2,51.26%
17,Cn1c(C2CC2)nc2c1CCN(CCOc1ccc(C#N)cc1)C2,55.52%
18,O=C(NCc1nnc2n1CCCC2)c1ccc(C2CCCO2)s1 (stereo unspecified),29.22%
19,Cc1nc(CC(C)C)cc(C(=O)N2C[C@@H](CN(C)C)[C@@H](CO)C2)n1,3.46%
20,Cc1ccc(C(=O)N2CCC(Oc3cccc(C)c3C)CC2)c(=O)[nH]1,7.64%
21,Cc1occc1C(=O)NCC(O)c1ccc(Cl)s1 (stereo unspecified),43.44%
22,CN(Cc1cncnc1)[C@@H]1CN(Cc2ccco2)C[C@@H]2CCCO[C@@H]21,-37.2%

row,Structure (SMILES),INHIBITION
1,CCNC(=O)C1CCN(c2nc(-c3ccco3)nc3c2CCNCC3)C1 (stereo unspecified),40.47%
2,Cn1c(Cn2cccn2)nnc1C1CCN(Cc2ccccc2Cl)CC1,15.75%
3,O=S(=O)(Cc1ccccc1F)NCCCN1CCCCC1,21.18%
4,CCn1nc(C)c2nc(C(C)C)nc(N3CCC(O)CC3)c21,5.86%
5,CCCn1cc(-c2cc(-c3ccoc3)c(C#N)c(N)n2)c(C)n1,61.28%
6,Cc1cc(C[S+]([O-])CC(=O)NCc2ccccc2)no1 (stereo unspecified),-15.28%
7,Cc1ccc(O)c(C(=O)N2CCOCC2c2c(C)n[nH]c2C)c1 (stereo unspecified),24.02%
8,Fc1cccc(C(NCc2ncc[nH]2)c2ccccc2)c1 (stereo unspecified),14.52%
9,CCc1noc(C)c1C(=O)N1CCCN(Cc2csc(C)n2)CC1,16.84%
10,CC(c1nc(C(C)(C)C)no1)S(=O)(=O)CC(=O)N1CCCC1 (stereo unspecified),-3.22%
11,CC(=O)Nc1ccc(-n2cncn2)c(F)c1,8.5%
12,CN(Cc1cccnc1)C(=O)NC1CCN(Cc2ccccn2)CC1,-37.28%
13,CCc1nc(C2CCCN(C(=O)c3ccc(Cl)cc3)C2)no1 (stereo unspecified),9.82%
14,O=C(NCc1nnc2n1CCCCC2)N1CCc2sccc2C1,32.11%
15,CCN(CCNC(=O)Nc1nnc(C)s1)C(=O)OC(C)(C)C,57.98%
16,Cc1cc2c(cc1NC(N)=O)OCO2,23.3%
17,O=C(CC1CC1)N[C@@H]1CN(Cc2ccncc2)C[C@@H]2CCCO[C@@H]21,29.01%
18,Cn1cnc2c1CCN(Cc1cccc(C(=O)N3CCCCC3)c1)C2,5.91%
19,O=C(NCCNc1ncccn1)c1ccc(Br)cc1,-68.24%
20,Cc1nc(NC(=O)c2c(-n3cnnn3)sc3c2CCCC3)sc1C,76.25%
21,CCOc1cccc2c1OCC(C(=O)NS(=O)(=O)c1cncc(Br)c1)=C2,51.94%
22,O=C(Nc1ccccc1)N1CCn2nnc(COc3cccnc3)c2C1,11.72%

row,Structure (SMILES),INHIBITION
1,CCc1cnc(C)nc1NCCN1CCCCCC1,7.08%
2,O=C([C@H]1C[C@H]2OCC[C@H]2N(CC2CCOCC2)C1)N1CCCC1,58.93%
3,O=C1CC(c2ccc3ccccc3n2)c2c(n[nH]c2C2CCC2)N1 (stereo unspecified),46.3%
4,Cc1nn(C)c(N2CCOCC2)c1CNCc1ccccc1CO,50.18%
5,Cn1nc2c(cc1=O)CN(Cc1coc(-c3ccccc3)n1)CC2,17.31%
6,CC(C)CS(=O)(=O)N1C[C@@H]2C[C@H](C(=O)N3CCN(C)CC3)[C@H](C1)O2,-26.46%
7,COC(=O)c1cccn1C1CCN(C(=O)c2cn[nH]c2C)CC1,0.26%
8,COCCNc1ccccc1CNC(=O)C1CCCOC1 (stereo unspecified),-4.26%
9,COCC(=O)N1CCC2(CC1)COC(COCc1ccccn1)C2 (stereo unspecified),37.41%
10,O=C(c1ccno1)N1CCO[C@@H]2CC(COCc3ccccn3)C[C@H]21 (stereo partly specified),43.24%
11,COc1c(CNC2CCC(O)CC2)c(C(C)C)nn1C (stereo unspecified),11.2%
12,Fc1ccc(-c2noc(C3COCCO3)n2)cc1F (stereo unspecified),-29.82%
13,O=C(CN1CCC2(CCCN(CCO)C2=O)C1)NCCc1ccccc1 (stereo unspecified),-27.89%
14,CCCN(Cc1nccn1C)C(=O)C(CC)Nc1cccc(OC)c1 (stereo unspecified),16.82%
15,O=C(N1CCCC(n2cncn2)C1)C1(c2ccc(Cl)cc2)CCC1 (stereo unspecified),45.83%
16,Cc1cc(C(=O)N2CCC3(CC2)c2nc[nH]c2CCN3CC(C)C)no1,37.63%
17,CCN(CC)C1CCN(C(=O)NCc2nncn2CC)CC1,55.52%
18,Cc1cc2nc(CO[C@H]3CN(C4CCCCC4)C[C@H]3F)[nH]c2cc1C,18.65%
19,COc1ccc(C)cc1CN1CCC(c2cc3ncccc3cn2)CC1,-17.29%
20,O=S(=O)(c1ccc(-c2nc3c([nH]2)CCNC3)cc1)N1CCCC1,52.3%
21,Cc1cc(C(=O)N2CCOC[C@H](Oc3cnccn3)C2)c(C(F)(F)F)o1,52.91%
22,CCC(=O)NC(C)c1ccccc1C (stereo unspecified),-6.19%

row,Structure (SMILES),INHIBITION
1,CCN1CCNC(=O)C12CCN(S(=O)(=O)c1ccccc1)CC2,-2%
2,CN(Cc1cccc(F)c1)C(=O)CN1CCCC1CCc1ccccc1 (stereo unspecified),80.56%
3,Cc1c(F)cccc1S(=O)(=O)NC(C)(C)CN,36.53%
4,COC[C@]1(O)CCN(c2cc(N3CCOCC3)ncn2)CC1(C)C,-18.81%
5,O=C1CC(c2ccccc2)c2c(n3ccsc3nc2=O)N1 (stereo unspecified),73.66%
6,FC(F)(F)C1CCc2nnc(CNCc3ccsc3)n2C1 (stereo unspecified),-14.84%
7,N#Cc1ccc(CN2CCCN(C(=O)CCn3cncn3)CC2)cc1,12.43%
8,NC(=O)CN1CCC(C(=O)NCc2nc(-c3ccc(F)cc3)cs2)CC1,14.19%
9,O=C(NCC1CCN(CCc2ccccc2)C1)NCC1(O)CCC1 (stereo unspecified),-69.19%
10,O=C1NC2(CCN(Cc3cccnc3)CC2)CC1c1cccnc1 (stereo unspecified),-22.79%
11,CC(C)(C)c1ncc(C(=O)NCCSc2ccccn2)c(O)n1,68.02%
12,CN(C)S(=O)(=O)c1csc(C(=O)N2CCC(C(N)=O)CC2)c1,-0.24%
13,Cc1nn(C)c(Oc2ccc(Cl)cc2)c1CN1CCC(CN)C1 (stereo unspecified),64.9%
14,COc1cc(I)c(Cl)cc1C(=O)N(C)C,32.04%
15,Cc1cc(NC(=O)CN2CCc3cnc(C)nc3C2)on1,42.11%
16,Cc1ncc(C(=O)N2CCCC(n3nc(C)nc3C)C2)c(C(C)C)n1 (stereo unspecified),24.02%
17,CN(C)CCNC(=O)CC1CCN(c2cccnn2)CC1,-36.94%
18,CN(CCCOc1ccccc1Cl)C(=O)CN1C(=O)CCNC1=O,27.67%
